Results on 10 compounds are retold here after PubChem BioAssay.

Test [1] addresses ATP-dependent translocase ABCB1 (Homo sapiens) (UniProt P08183). The test can be described thus: MDR1 (ABCB1) efflux transporter inhibition, cell-based (AID 377; in the data active = fluorescence slope change above about 50%). Particulars: MDR1-expressing cells, fluorescent substrate accumulation slope; stronger effect = higher value; concentration not given here.
The nature of test [2]: polyglutamine-triggered caspase-3 activation inhibitors, cell-based (AID 1583). The settings on record: polyglutamine-induced caspase-3 activation, cell assay; stronger effect = higher value;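 tested at 10 µM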.
Test [3] in a line: suppressors of polyQ aggregation in yeast, 75Q-TubU reporter (AID 1593). The settings on record: Yeast 75Q polyglutamine aggregation reporter.
Test [4] is described as follows: rescue of polyQ-huntingtin neuronal dysfunction in worms, whole organism, C. elegans mechanosensory neurons, N-terminal huntingtin (AID 1599). Particulars: touch response, stronger effect = higher value.
Test [5] can be described thus: inhibitors of mitochondrial cytochrome c release, biochemical, purified mitochondria (AID 1603).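 Note: mouse liver mitochondria challenged with calcium chloride; signal normalized to the plate average as 100%.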 Particulars: stronger effect = lower value.
Test [6] can be described thus: inhibitors of polyQ protein aggregation (AID 1604). The settings on record: polyglutamine-induced protein aggregation inhibition assay; stronger effect = higher value; tested at 2.5 µM.
Test [7] in a line: enhancers of glutamate uptake in motor neurons, MN-1 cell line (AID 1612).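 Note: tested at 1 µM final; 0% = mean of DMSO vehicle wells on each plate; positive means more glutamate uptake than control and negative means less.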 The settings on record: MN-1 motor neuron cells, stronger effect = higher value.
A short description of test [8]: suppressors of polyglutamine aggregation in yeast, 75Q-TubH (AID 1616). Particulars: S. cerevisiae 75Q-TubH polyglutamine aggregation suppression; stronger effect = higher value.
Test [9] is described as follows: circadian clock period modulators, cell-based, LOPAC library, luminescence reporter (AID 2774).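 Note: values are relative to mean of DMSO wells on each plate.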 Particulars: circadian reporter cells, at 7 µM, actives lie on both sides.
Test [10] is described as follows: hESC survival regulators, cell-based (AID 493140).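 Note: cells exposed to compounds for four days before counting.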 Particulars: human embryonic stem cell survival screen; stronger effect = higher value.

Each structure is given as a SMILES string. Records with an inconclusive call do not appear. For some of these results: Potency and affinity values are given separately. Active and inactive are the calls of the source. Unless noted, the rule behind the calls is not given here.

Sequence of ATP-dependent translocase ABCB1 (Homo sapiens) (P08183 whole entry, looked up): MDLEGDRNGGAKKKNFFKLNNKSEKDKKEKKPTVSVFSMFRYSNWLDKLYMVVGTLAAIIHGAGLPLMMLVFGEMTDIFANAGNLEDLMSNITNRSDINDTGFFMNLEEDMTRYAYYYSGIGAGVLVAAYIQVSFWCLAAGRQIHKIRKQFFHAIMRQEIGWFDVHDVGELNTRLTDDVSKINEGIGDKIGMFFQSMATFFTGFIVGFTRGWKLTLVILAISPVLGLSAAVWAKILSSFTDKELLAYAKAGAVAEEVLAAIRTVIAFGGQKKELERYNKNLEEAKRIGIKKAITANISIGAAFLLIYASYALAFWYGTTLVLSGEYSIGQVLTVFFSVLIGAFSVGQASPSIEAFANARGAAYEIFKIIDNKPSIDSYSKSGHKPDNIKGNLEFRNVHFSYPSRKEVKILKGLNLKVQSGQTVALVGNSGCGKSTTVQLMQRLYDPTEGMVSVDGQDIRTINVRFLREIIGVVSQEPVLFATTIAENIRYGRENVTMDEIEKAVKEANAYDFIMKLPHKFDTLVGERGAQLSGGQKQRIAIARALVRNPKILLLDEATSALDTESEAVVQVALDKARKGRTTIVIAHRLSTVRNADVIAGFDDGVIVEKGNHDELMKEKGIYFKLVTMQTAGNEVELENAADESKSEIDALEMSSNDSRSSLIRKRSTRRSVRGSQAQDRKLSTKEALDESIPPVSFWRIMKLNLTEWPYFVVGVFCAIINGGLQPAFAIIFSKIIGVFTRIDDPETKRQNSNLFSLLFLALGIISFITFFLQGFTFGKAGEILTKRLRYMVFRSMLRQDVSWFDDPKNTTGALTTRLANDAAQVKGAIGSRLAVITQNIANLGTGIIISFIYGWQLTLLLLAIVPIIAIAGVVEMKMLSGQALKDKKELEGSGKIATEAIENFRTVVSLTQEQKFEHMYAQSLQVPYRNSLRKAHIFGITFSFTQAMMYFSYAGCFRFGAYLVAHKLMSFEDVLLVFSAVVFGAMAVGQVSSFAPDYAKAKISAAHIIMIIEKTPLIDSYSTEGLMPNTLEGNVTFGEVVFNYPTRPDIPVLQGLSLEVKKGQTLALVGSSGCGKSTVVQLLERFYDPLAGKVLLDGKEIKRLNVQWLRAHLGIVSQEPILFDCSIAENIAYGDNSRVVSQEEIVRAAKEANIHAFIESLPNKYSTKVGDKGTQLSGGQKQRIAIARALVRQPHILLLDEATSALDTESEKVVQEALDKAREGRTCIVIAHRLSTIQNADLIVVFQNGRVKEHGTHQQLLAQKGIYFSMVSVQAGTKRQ

For `Clc1ccc(C(c2ccccc2Cl)C(Cl)Cl)cc1` (stereo not drawn), the fluorescence slope change in [1] was 7.7% (inactive). Also, in test [2], the inhibition (in general, the drop in the measured response relative to a control, in per cent) amounted to 21%. This compound had a score in test [3] of -3.35. Moreover, the rescue above control in [4] stood at 0. In addition, the cytochrome c release ratio in test [5] was 3.7. The compound also gave an inhibition of aggregation in test [6] of 72.2%. The glutamate uptake change in [7] is -9.79%. This compound returned an aggregation suppression score in test [8] of -1.87. The period change in test [9] was -0.13 h (inactive).
`CN(Cc1cc(Br)cc(Br)c1N)C1CCCCC1`: in test [2], the inhibition was found to be 50%. The compound also had a score in [3] of 1.59. Further, in [4], the rescue above control was -1.24. In addition, in test [5], the cytochrome c release ratio came out at 1.12. The inhibition of aggregation in [6] was 80.3%. The glutamate uptake change in test [7] is -11.2%. For the same compound, the aggregation suppression score in test [8] worked out at 1.07.
For `CSc1ccc2c(c1)C(N1CCN(C)CC1)Cc1ccccc1S2` (stereo not drawn), the inhibition in test [2] came out at 7.11%. This compound showed a score in [3] of 0.84. The rescue above control in test [4] was 0. Moreover, the cytochrome c release ratio in test [5] stood at 4.27. The inhibition of aggregation in test [6] was 80.6%. Further, in test [7], the glutamate uptake change was found to be 5.12%. The aggregation suppression score in [8] stood at 1.18. In test [9], the period change was 0.085 h (inactive). Also, the survival in [10] was 1.5 (inactive).
For the compound `CC1=CC(=O)c2ccccc2C1=O`, the fluorescence slope change in test [1] is 81.2% (active). Besides, the inhibition in [2] was 56.7%. This compound also returned a score in test [3] of -0.01. The same compound registered a rescue above control in test [4] of -12.4. In test [5], the cytochrome c release ratio was determined as 1.17. In [6], the inhibition of aggregation came out at 53.5%. For the same compound, in test [7], the glutamate uptake change is -13.7%. In test [8], the aggregation suppression score came to 0.00728. In test [10], the survival was 2.42 (inactive).
`NC(CO)C(=O)NNCc1ccc(O)c(O)c1O` (stereo not drawn): the inhibition in test [2] was 5.62%. Also, the score in [3] was 1.68. This compound gave a rescue above control in test [4] of 7.52. For the same compound, in test [5], the cytochrome c release ratio stood at 0.53. In test [6], this compound returned an inhibition of aggregation of 89.7%. In addition, the glutamate uptake change in [7] is 11.3%. For the same compound, in [8], the aggregation suppression score stood at 1.23. Also, in [9], the period change was 0.075 h (inactive). Further, the survival in [10] was 2.42 (inactive).
Take `CN(C)CCC=C1c2ccccc2C=Cc2ccccc21`: the fluorescence slope change in [1] is 73% (active). The inhibition in test [2] was -2.52%. This compound gave a score in test [3] of 1.44. In [4], this compound gave a rescue above control of 5.55. For the same compound, the cytochrome c release ratio in test [5] turned out to be 1.17. Moreover, the inhibition of aggregation in [6] is 84.1%. Moreover, the glutamate uptake change in [7] is -6.52%. Further, the aggregation suppression score in test [8] was 1.07. For the same compound, in test [9], the period change is 0.095 h (inactive). In addition, in [10], the survival was 2.75 (inactive).
On to `CC(Cc1cccc(C(F)(F)F)c1)NCCOC(=O)c1ccccc1` (stereo not drawn), for which the fluorescence slope change in [1] was 69.3% (active). In addition, the inhibition in test [2] amounted to 15%. The score in test [3] amounted to 1.42. In test [4], this compound yielded a rescue above control of 0. Further, the cytochrome c release ratio in test [5] was determined as 1.02. In test [6], this compound displayed an inhibition of aggregation of 40.9%. Further, the glutamate uptake change in test [7] came out at 15.6%. Besides, in [8], the aggregation suppression score worked out at 1.08. Further, the survival in [10] was 2.5 (inactive).
Take `Oc1c(Br)cc(Br)c2cccnc12`: the inhibition in [2] stood at 46.3%. This compound also came in with a score in [3] of -0.06. The compound also returned a rescue above control in [4] of 10.9. In addition, in [5], the cytochrome c release ratio was 2. Further, in test [6], the inhibition of aggregation amounted to 80.3%. Further, the glutamate uptake change in [7] was found to be 4.76%. This compound returned an aggregation suppression score in test [8] of -0.0132.
With `Cc1oncc1C(=O)Nc1ccc(C(F)(F)F)cc1`, in test [1], the fluorescence slope change is 12.9% (inactive). In test [2], the inhibition was -21.8%. In [3], the score amounted to 0.42. The rescue above control in [4] was -2.16. Also, in test [5], the cytochrome c release ratio was 1.42. Further, the inhibition of aggregation in test [6] was found to be 51%. The glutamate uptake change in [7] came to 8.42%. Moreover, in test [8], the aggregation suppression score came to 0.133. In addition, the period change in test [9] is 0.35 h (inactive). The survival in test [10] was 6.08 (inactive).
For the compound `CN1CCC[C@@H]1CCO[C@](C)(c1ccccc1)c1ccc(Cl)cc1`, in test [1], the fluorescence slope change is 188% (active). Besides, in test [2], the inhibition was determined as 2.42%. The score in [3] worked out at 1.25. The rescue above control in test [4] stood at 0. Further, in test [5], the cytochrome c release ratio is 1.13. Further, in test [6], the inhibition of aggregation was 76.2%. The glutamate uptake change in test [7] turned out to be 65.2%. For the same compound, the aggregation suppression score in test [8] came out at 0.9. For the same compound, the survival in [10] is 6.33 (inactive).
